{
  "source": "PubChem BioAssay AID1662",
  "about": "(Broad Institute, 2009)",
  "note": "The campaign covered roughly 300,000 compounds. About 4,000 (1.3%) were called active.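 How the source made its calls: active means mean replicate score, as percent of positive control median, at least 50; inconclusive means mean below 50 but one replicate at or above 50; inactive means mean and every replicate below 50.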 This excerpt belongs to a sample that is enriched for actives.",
  "data": [
    {"assay": "kanamycin survival loss of SKKanGAS strain – BacTiter-Glo luminescence, streptokinase expression inhibitor project, primary screen (AID 1662);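 further: strain carries kanamycin resistance gene driven by streptokinase promoter and grows in 40 µg/ml kanamycin; loss of luminescence reflects streptokinase promoter inhibition or plain growth inhibition; 0% = median of DMSO wells and 100% = positive control at its reference dose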", "conditions": "S. pyogenes SKKanGAS, kanamycin growth, 6 h, at 7.5 µM, stronger effect = higher value", "values": [
      {"molecule": "O=C(NCCCN1CCOCC1)c1cc(-c2ccccc2F)no1", "inhibition": "26.3% (inactive)"},
      {"molecule": "Cc1noc(C)c1CSCC(=O)Nc1nc2ccc(Oc3ccccc3)cc2s1", "inhibition": "51.3% (active)"},
      {"molecule": "CCOc1ccc(CN(C)C(=O)c2ccc(=O)[nH]c2)cc1", "inhibition": "1.34% (inactive)"},
      {"molecule": "CCNc1nc(NC(C)C)nc(N2CC(=O)N(CC(=O)OCC)C2=N)n1", "inhibition": "0.266% (inactive)"},
      {"molecule": "CN1CCN(c2cc3c(cc2F)c(=O)c(C(=O)O)cn3CCF)CC1", "inhibition": "66.8% (active)"},
      {"molecule": "Cc1ccc(-c2noc(CNC(=O)c3ccoc3C)n2)cc1", "inhibition": "0.278% (inactive)"},
      {"molecule": "Cc1ccc(NC(=O)C2CC(=O)N(c3ccc4c(c3)OCCO4)C2)cc1S(=O)(=O)N1CCCCCC1", "note": "(centres undefined)", "inhibition": "-2.91% (inactive)"},
      {"molecule": "O=C(/C=C/c1cnc2ccccc2n1)NC1CCCCCC1", "inhibition": "2.73% (inactive)"},
      {"molecule": "O=[N+]([O-])/C=C/c1ccc2c(ccn2Cc2ccccc2)c1", "inhibition": "81% (active)"},
      {"molecule": "Cc1ccc(CNCc2ccc3c(c2)OCO3)c(C)c1", "inhibition": "0.677% (inactive)"},
      {"molecule": "Clc1ccc(Nc2nc(-c3cccs3)cs2)nc1", "inhibition": "64.4% (active)"},
      {"molecule": "O=C(NNC1=C(C(=O)C(F)(F)F)CCC1)c1ccncc1", "inhibition": "18.5% (inactive)"},
      {"molecule": "Cc1ccc(C)c(NC(=S)NNC(=O)c2csc(C)c2)c1", "inhibition": "-5.04% (inactive)"},
      {"molecule": "CCC(=O)c1ccc(OCC(=O)Nc2ccc3nc(C)sc3c2)cc1", "inhibition": "-10.4% (inactive)"},
      {"molecule": "CC1CCN(c2ccc(-c3ccc(NC(=O)c4ccco4)cc3)nn2)CC1", "inhibition": "70% (active)"},
      {"molecule": "O=C(Nc1ccc2ccccc2c1)/C(=C/c1cccc(Br)c1)NC(=O)c1ccco1", "inhibition": "14.5% (inactive)"},
      {"molecule": "O=C(NCC(c1ccco1)N1CCc2ccccc2C1)c1ccccc1Cl", "note": "(centres undefined)", "inhibition": "17.4% (inactive)"},
      {"molecule": "COc1ccccc1CCC(=O)OCC(=O)N1CCN(S(=O)(=O)c2ccc(C)cc2C)CC1", "inhibition": "-9.85% (inactive)"},
      {"molecule": "Cn1ncc2c(NNC(=O)Cc3cccc4ccccc34)ncnc21", "inhibition": "-0.379% (inactive)"},
      {"molecule": "CC(=O)Oc1ccc(-c2cccc(C(=O)N3CCCCC3)c2)cc1", "inhibition": "-5.29% (inactive)"},
      {"molecule": "O=C(Nc1nnc(-c2ccco2)o1)c1ccc(S(=O)(=O)N2CCOCC2)cc1", "inhibition": "1.36% (inactive)"},
      {"molecule": "CCCOc1ccc(-c2nc(N)n[nH]2)cc1", "inhibition": "-0.246% (inactive)"},
      {"molecule": "Cc1ccccc1NC(=S)NNC(=O)c1cccc(Br)c1", "inhibition": "-4.92% (inactive)"},
      {"molecule": "N/C(=N/O)c1cccn1Cc1ccccc1[N+](=O)[O-]", "inhibition": "0.341% (inactive)"},
      {"molecule": "C=C(C)COc1ccc(-c2n[nH]c(C)c2-c2ccccc2)c(O)c1", "inhibition": "62.3% (active)"},
      {"molecule": "COC(=O)c1cc(OC)ccc1-c1ccc(OC)cc1", "inhibition": "11% (inactive)"},
      {"molecule": "Cc1ccc(OCc2nnc(SC3CCc4ccccc4C3=O)n2C)cc1", "note": "(centres undefined)", "inhibition": "1.05% (inactive)"},
      {"molecule": "CC[N+]1(CC)CC2=Cc3ccccc3CC2C1", "note": "(centres undefined)", "inhibition": "5.88% (inactive)"},
      {"molecule": "O=C(/C=C/c1cccc([N+](=O)[O-])c1)N1CCN(Cc2ccccc2)CC1", "inhibition": "2.48% (inactive)"},
      {"molecule": "CCc1ccc(NC(=O)CN2C(=O)COc3ccc(S(=O)(=O)N4CCCC4)cc32)cc1", "inhibition": "2.1% (inactive)"},
      {"molecule": "CC(=O)N[C@H]1[C@H]([C@H](O)[C@H](O)CO)OC(C(=O)O)=C[C@@H]1O", "inhibition": "-0.96% (inactive)"},
      {"molecule": "CC(C)c1ccc(NC(=S)NNc2ccc(Cl)c(C(=O)O)c2)cc1", "inhibition": "5.7% (inactive)"},
      {"molecule": "CCN(CC)S(=O)(=O)c1ccc(N2CCOCC2)c(NC(=O)C2CSC3(C)CCC(=O)N23)c1", "note": "(centres undefined)", "inhibition": "52.3% (active)"},
      {"molecule": "O=[N+]([O-])c1ccc(O)c(/C=N/Nc2ccccc2[N+](=O)[O-])c1", "inhibition": "17.8% (inactive)"},
      {"molecule": "CNC(=S)N/N=C/c1cn(Cc2ccc(C)cc2)c2ccccc12", "inhibition": "53.8% (active)"},
      {"molecule": "Cc1ccc2c(c1)-c1c(ssc1=S)C(C)(C)N2C(=O)CN1C(=O)c2ccccc2C1=O", "inhibition": "24.3% (inactive)"},
      {"molecule": "Cc1ccc(OCc2n[nH]c(=S)n2-c2ccc(C)cc2)cc1", "inhibition": "-0.726% (inactive)"},
      {"molecule": "COc1ccc(CC(=O)NCC(=O)N/N=C/c2cc(Br)ccc2OC)cc1", "inhibition": "4.99% (inactive)"},
      {"molecule": "CNC(=O)c1[nH]cnc1C(=O)N[C@@H](CC(C)C)C(=O)OC(C)(C)C", "inhibition": "-5.44% (inactive)"},
      {"molecule": "CN(C)CCN(Cc1ccccc1)S(=O)(=O)c1csc(C(N)=O)c1", "inhibition": "-1.24% (inactive)"},
      {"molecule": "COc1ccc(NC(=O)CCCC(=O)c2ccccc2)cc1", "inhibition": "1.96% (inactive)"},
      {"molecule": "CC(C)(C)c1cc2cccnc2n1Cc1cccc(F)c1", "inhibition": "-3.63% (inactive)"},
      {"molecule": "O=S(=O)(NCC1CC1)c1ccc(F)c(Cl)c1", "inhibition": "-1.69% (inactive)"},
      {"molecule": "CC1(C)S[C@@H]2[C@H](N=CN3CCCCCC3)C(=O)N2[C@H]1C(=O)O", "inhibition": "-7.68% (inactive)"},
      {"molecule": "O=C(NNC(=S)NCc1ccco1)C(c1ccccc1)c1ccccc1", "inhibition": "12.9% (inactive)"},
      {"molecule": "COc1ccc(C(CNC(=O)c2cccc(S(=O)(=O)Nc3ccccc3Cl)c2)N2CCOCC2)cc1", "note": "(centres undefined)", "inhibition": "67.6% (active)"},
      {"molecule": "COC(CNC(=O)c1ccc2c(c1)ncn2-c1cc(C)cc(C)c1)OC", "inhibition": "0.722% (inactive)"},
      {"molecule": "CCOC(=O)N1CCN(S(=O)(=O)c2ccc(OC)cc2)CC1", "inhibition": "-0.833% (inactive)"},
      {"molecule": "CC1CCCCC1NC(=O)CCS(=O)(=O)c1ccc2c(c1)NC(=O)CO2", "note": "(centres undefined)", "inhibition": "6.59% (inactive)"},
      {"molecule": "CC1CC(=O)N(CC(=O)Nc2cccc(Cl)c2)c2ccccc2S1(=O)=O", "note": "(centres undefined)", "inhibition": "-1.88% (inactive)"},
      {"molecule": "COc1cccc(NC(=O)CSc2nnc(Cc3ccc(OC)c(OC)c3)o2)c1", "inhibition": "-5.07% (inactive)"},
      {"molecule": "Cc1cc([N+](=O)[O-])ccc1NC(=O)c1ccc(NC(=O)C(C)C)cc1", "inhibition": "10.6% (inactive)"},
      {"molecule": "CCCc1ccc(OCC(=O)NNC(=S)NC(=O)c2ccco2)cc1", "inhibition": "113% (active)"},
      {"molecule": "COc1ccc2nc(Nc3nc4ccc(NC(C)=O)cc4s3)sc2c1", "inhibition": "54.9% (active)"},
      {"molecule": "COc1ccc(C(=O)NC2CC2)cc1OC1CCN(Cc2cnn(C)c2)CC1", "inhibition": "7.48% (inactive)"},
      {"molecule": "Brc1ccccc1C1Nc2cccc3cccc(c23)N1", "inhibition": "56.8% (active)"},
      {"molecule": "CCC(=O)Nc1ccc(-c2ccc(N3CCCCC3)nn2)cc1", "inhibition": "1.15% (inactive)"},
      {"molecule": "CCCCCC(O)(CCN1CCCCC1)c1ccccc1", "note": "(centres undefined)", "inhibition": "-0.734% (inactive)"},
      {"molecule": "COc1ccc(/C=C/C(=O)c2ccc(NS(=O)(=O)c3ccc(C)cc3)cc2)cc1O", "inhibition": "31.2% (inactive)"}
    ]}
  ]
}
